# NCOA1 inh: inhibitors of human steroid receptor coactivator 1 (SRC1). Q15788. HEK293 GAL4-SRC1 luciferase reporter, luminescence. inhibition, % at 3.6 µM. 360,000 compounds, 0.12% hits. AID 588354;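 active means inhibition above the campaign mean plus 3 SD, with each screening campaign given its own cutoff, cut at about 60% in these data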;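 further: 0% = DMSO treated cells and 100% = gossypol at 36 µM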
# NCOA3 inh: inhibits human SRC3 coactivator | HEK293 GAL4-SRC3 luciferase reporter, luminescence | 360,000 compounds, 0.17% hits | inhibition, % at 3.6 µM | Q9Y6Q9;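 active means inhibition above a per-campaign cutoff, the mean of all compounds plus 3 SD, cut at about 60% in these data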;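 further: 0% = DMSO-treated cells and 100% = gossypol-treated cells at 36 µM; higher means less SRC3-driven luciferase light from the GAL4 reporter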
# NCOA2 inhibitor: inhibits human steroid receptor coactivator 2; HEK293 GAL4-SRC2 luciferase reporter, luminescence; inhibition, % at 9 µM; 370,000 compounds, 0.17% hits;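 active means inhibition above the mean inhibition of all tested compounds plus 3 SD, set per campaign, cut at about 52% in these data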;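 further: 0% = DMSO treated cells and 100% = cells given Gossypol at 36 µM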
# LRH-1 inv ag: suppresses constitutive activity of human LRH-1. O00482. HEK293T StAR-luciferase reporter, LRH-1 transfected, 24 h. inhibition, % at 3.6 µM. 360,000 compounds, 0.13% hits. AID 602396;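 active means inhibition above the mean inhibition of all tested compounds plus 3 SD, cut at about 73% in these data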;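 further: 0% = DMSO wells and 100% = reporter-only cells lacking LRH-1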
# LGR2 inh: inhibitors of bursicon-induced Drosophila LGR2 receptor cAMP signaling; HEK293 LGR2, CRE-luciferase, bursicon-stimulated, 4 h; AID 720647; 380,000 compounds, 0.35% hits; inhibition, % at 9.99 µM;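 active means drop in luminescence signal, shown as inhibition above about 50% in the replicate tests, limit read from the data, passing the limit was not always enough; inconclusive means probably only some replicates passing the limit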;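 further: agonist challenge used bursicon conditioned medium at about half maximal strength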
# Active calls of the source: *; ? = inconclusive; . = no result given; ! = not confirmed by another sample. Rows were chosen to be rich in hits. Some 0.45% of all compounds tested hit in one or more screens of this group.
SMILES,NCOA1 inh,NCOA3 inh,NCOA2 inhibitor,LRH-1 inv ag,LGR2 inh
CC(C)NC(=O)N(C)C[C@H]1Oc2c(NC(=O)Nc3cccc4ccccc34)cccc2C(=O)N([C@H](C)CO)C[C@H]1C,.,.,.,.,-5
O=C(CSc1nnc(-c2ccccc2)o1)Nc1ccccc1F,-72,-39,24,-77,24
C[C@@H]1CN([C@H](C)CO)S(=O)(=O)c2ccc(C#CC3CCCC3)cc2O[C@@H]1CN(C)Cc1cncnc1,.,.,.,.,19
O=[N+]([O-])c1ccc(/C=C/c2ccc3cccc(O)c3n2)cc1,-102,-73,-42,-6,-43
COc1cccc(NC(=O)N[C@@H]2C=C[C@H](CC(=O)Nc3ccc(-c4ccccc4)cc3)O[C@@H]2CO)c1,.,.,.,.,9
CSc1ccc(/C=N/Nc2cccc(C(=O)O)c2)cc1,-158,-146,.,-211,.
Cc1ccc(-c2csc(NC(=S)NC(=O)/C=C/c3ccco3)n2)cc1,-7,-43,-39,-42,.
COc1cc([C@@H]2C[C@H]3CN(c4ccccc4)C(=O)[C@]34CCCN24)cc(OC)c1OC,24,16,-12,21,33
O=C(/C=C\c1ccco1)Nc1nc(-c2ccc3ccccc3c2)cs1,10,4,3,-32,55*
COc1ccc(C[C@H]2CN3C(=NC[C@@H]3C(C)C)N2CCNC(=O)CCC2CCCCC2)cc1,-13,-25,-16,-14,-28
Cc1cc(C2=NNC(=NC3CC3)SC2)c(C)n1Cc1ccco1,76*,83*,83*,76*,.
Nc1nc(=S)c2ncn(C3OC(CO)C(O)C3O)c2[nH]1 (stereo unspecified),22,17,-6,11,5
O=C(CN1C(=O)c2ccccc2S1(=O)=O)c1ccccc1F,-22,-43,8,-53,73*
COc1ccc2c3c(n(C)c2c1)[C@@H](CO)N(CC1CCOCC1)CC31CN(C(C)=O)C1,.,.,.,.,3
COc1ccc(-n2ncc3c(N4CCCCC4)ncnc32)cc1,64*,67*,.,60,.
Cc1cc(NC(=O)c2ccccc2)c(Cl)cc1N,5,6,66*,0,-6
CCCN(C)C[C@@H]1Oc2cc(C#CC3CCCC3)ccc2S(=O)(=O)N([C@@H](C)CO)C[C@@H]1C,.,.,.,.,7
COc1ccc(CN2CC3(C2)CN(Cc2ccc4c(c2)OCO4)[C@@H](CO)c2[nH]c4cc(OC)ccc4c23)cc1,.,.,.,.,-21
CN(C)c1ncnc2c1nnn2C1OC(CO)C(O)C1O (stereo unspecified),64*,69*,31,98*,5
CCOC(=O)C(C(C)=O)c1c(Br)c(O)c(O)c2c(C(=O)c3ccc(C)cc3)coc12 (stereo unspecified),59,80*,-1,67,24
COc1ccc(C[C@H](N)C(=O)N[C@H]2[C@@H](O)[C@H](n3cnc4c(N(C)C)ncnc43)O[C@@H]2CO)cc1,94*,95*,86*,102*,7
Nc1nc(=S)c2ncn([C@@H]3O[C@H](CO)[C@@H](O)[C@H]3O)c2[nH]1,44,55,-16,81*,-5
O=C(N/N=C/c1cn(-c2cccs2)nc1-c1ccccc1)c1ccccc1Br,-27,-16,-22,-34,.
CC1(C)CC(=O)C=C(c2ccc(-c3cnc4ccccc4c3)cc2)C1=O,-26,-23,16,7,63*
CCOc1ccc(NC(=O)c2cnccn2)cc1,-241,-46,-120,-146,.
SMILES,NCOA1 inh,NCOA3 inh,NCOA2 inhibitor,LRH-1 inv ag,LGR2 inh
O=C(NC1(Cc2ccccc2)CCN(Cc2ccc(-c3ccccc3)cc2)C1=O)c1ccccc1 (stereo unspecified),-8,14,6,-2,56*
CSc1cccc(NC(=O)C(=O)NCc2ccccc2)c1,8,-4,1,9,-4
Cc1cccc(NC(=O)c2onc3c2CCCC3)n1,-61,-10,-7,-132,77*
CCN1CCN(C(=O)c2ccc(-c3nc4ccccc4s3)s2)CC1,-86,-102,-31,-106,-31
O=C(C[C@@H]1C[C@H]2c3cc(NC(=O)CC4CC4)ccc3O[C@H]2[C@H](CO)O1)NCc1ccc2c(c1)OCO2,.,.,.,.,15
C[C@@H]1CN([C@@H](C)CO)C(=O)c2cc(NC(=O)C3CCCCC3)ccc2O[C@H]1CN(C)Cc1ccc(-c2ccccc2)cc1,.,.,.,.,-6
COc1ccc(/C=N/Nc2nc3ccccc3s2)cc1O,-121,-52,-27,-129,86*
O=C(C[C@H]1C=C[C@H](NC(=O)C2CC2)[C@@H](CO)O1)NCCCN1CCOCC1,.,.,.,.,-2
Nc1ccc(-c2ncc(-c3ccccc3)o2)cc1,21,15,80*,34,-16
O=C1CN(C(=O)COc2ccc(Cl)c(Cl)c2)c2ccccc2N1,7,6,-6,3,0
O=C(O)Cc1ccc(C(=O)c2ccccc2)s1,-13,-10,-19,-8,.
COc1ccc(/C=N/Nc2cc(C)nc3ccc(OC)cc23)c(OC)c1,5,5,-10,12,103*
Oc1ccc(N=Nc2ccc3c(c2)OCCO3)c2cccnc12,37,59,52*,4,-41
C[C@H](CO)N1C[C@H](C)[C@H](CN(C)C(=O)C2CCCCC2)Oc2ncc(C#CC(C)(C)O)cc2C1=O,.,.,.,.,-12
Nc1ncn([C@@H]2O[C@H](CO)[C@@H](O)[C@H]2O)c(=O)n1,65*,79*,34,75*,?
CC(c1nccs1)N(C)C(=O)CCc1nnc(-c2ccc(-c3ccccc3)cc2)o1 (stereo unspecified),-3,13,37,13,-18
COc1ccccc1C(=O)Nc1nc2ccccc2[nH]1,84*,80*,94*,84*,103*
C[C@H](CO)N1C[C@H](C)[C@H](CN(C)C(=O)Nc2ccc(C(F)(F)F)cc2)OCCCC[C@H](C)Oc2ccc(NC(=O)NC3CCCCC3)cc2C1=O,.,.,.,.,55*
CO[C@H]1CN(C)C(=O)c2cc(NC(=O)c3cnccn3)ccc2OC[C@H](C)N(CC2CC2)C[C@H]1C,.,.,.,.,2
Cc1cc(C)c(S(=O)(=O)/N=C2\C=C(Nc3ccc(C(=O)O)cc3)C(=O)c3ccccc32)c(C)c1,19,34,48,41,3
O=C(Nc1ccc(C(F)(F)F)cc1)N1[C@@H]2CNC[C@H]1C2c1ccc(-c2ccc(F)cc2)cc1 (stereo partly specified),.,.,.,.,-4
CCCNC(=O)Nc1ccc2c(c1)OC[C@@H](C)N(C(C)=O)C[C@@H](C)[C@H](OC)CN(C)C2=O,.,.,.,.,-18
C[C@H](CO)N1C[C@H](C)[C@H](CN(C)C(=O)c2ccncc2)OCCCC[C@H](C)Oc2ccc(NC(=O)C3CCCCC3)cc2C1=O,.,.,.,.,-4

# Bioassay records from PubChem.
